# In PubChem BioAssay AID694 (Emory University Molecular Libraries Screening Center, 2007):
# The whole screen tested about 1,300 compounds, of which about 25 (2%) were called active. No rule for the calls is given here. The list comes from a sample in which actives are over-represented; it also holds similar structures and randomly drawn compounds.
# Biological target: Estrogen receptor (Homo sapiens) (UniProt P03372)
# Assay: blockers of coactivator recruitment to ERα – biochemical, LOPAC library, TR-FRET, primary screen (AID 694);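 also: receptor was agonist-bound with estradiol present during the assay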
# Settings: TR-FRET ERalpha-coactivator peptide binding, stronger effect = higher value
# Chain of Estrogen receptor (Homo sapiens) (P03372 whole entry, looked up): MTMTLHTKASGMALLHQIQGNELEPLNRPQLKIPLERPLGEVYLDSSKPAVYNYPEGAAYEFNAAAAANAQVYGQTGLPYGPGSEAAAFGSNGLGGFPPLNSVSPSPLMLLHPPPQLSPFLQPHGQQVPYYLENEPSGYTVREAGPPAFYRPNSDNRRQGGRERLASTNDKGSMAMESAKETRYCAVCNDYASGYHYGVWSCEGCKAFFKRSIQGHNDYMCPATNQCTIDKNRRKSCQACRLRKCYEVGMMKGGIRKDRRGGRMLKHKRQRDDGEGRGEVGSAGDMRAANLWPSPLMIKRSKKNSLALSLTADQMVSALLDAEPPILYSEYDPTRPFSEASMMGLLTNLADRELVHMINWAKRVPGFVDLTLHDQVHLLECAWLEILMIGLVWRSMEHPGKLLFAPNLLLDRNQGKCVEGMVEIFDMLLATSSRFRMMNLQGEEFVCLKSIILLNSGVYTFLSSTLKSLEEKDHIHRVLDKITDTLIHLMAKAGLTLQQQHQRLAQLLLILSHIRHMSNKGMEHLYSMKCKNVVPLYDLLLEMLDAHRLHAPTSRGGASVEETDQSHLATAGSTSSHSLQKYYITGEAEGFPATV
SMILES,inhibition (at 45 µM),"inhibition (inhibition, at 15 µM)"
CN(C)CCCN1c2ccccc2Sc2ccc(C(F)(F)F)cc21,1.43% (inactive),1.81%
NC(=O)c1cccc(N)c1,-6.67% (inactive),0.5%
Cc1nc(N=Nc2cc(S(=O)(=O)O)c3cc([N+](=O)[O-])cc(S(=O)(=O)O)c3c2)c(COP(=O)(O)O)c(C=O)c1O,60.6% (inactive),46.2%
CN(CCOc1ccc(C[C@H](Nc2ccccc2C(=O)c2ccccc2)C(=O)O)cc1)c1ccccn1,2.05% (inactive),2.17%
CCOC(=O)Nc1ccc(NCc2ccc(F)cc2)nc1N,-2.33% (inactive),-0.39%
NCCCCNS(=O)(=O)c1cccc2c(Cl)cccc12,-24.3% (inactive),2.07%
C/C=C1\C(=O)CC2C3CCC4=CC(=O)CC[C@]4(C)C3CC[C@]12C (stereo not given in full),-2.62% (inactive),-5.45%
C[C@@H](CN1CCC(Cc2ccccc2)CC1)[C@@H](O)c1ccc(O)cc1,-2% (inactive),1.32%
Cc1cc(NC(=O)Nc2ccc3c(ccn3C)c2)sn1,0.07% (inactive),-2%
COC(=O)[C@H]1[C@H]2C[C@H]3c4[nH]c5ccccc5c4CCN3C[C@H]2CC[C@@H]1O,1.18% (inactive),3.29%
CCCCCC(O)CCCC(=O)O (stereo not given),-5.09% (inactive),11.3%
Oc1ccc(O)cc1,0.27% (inactive),-2.06%
Cc1ccccc1CNc1ncnc2c1ncn2C1OC(CO)C(O)C1O (stereo not given),-2.05% (inactive),-1.9%
C/C(=C\c1ccc(C(=O)O)cc1)c1ccc2c(c1)C(C)(C)CCC2(C)C,40.9% (inactive),34.2%
CC[N+](C)(C)Cc1ccccc1Br,-6.37% (inactive),-2.6%
O=[N+]([O-])c1ccc(-c2nc(-c3ccc(F)cc3)c(-c3ccncc3)[nH]2)cc1,-3.67% (inactive),-0.79%
Cc1cccc(C)c1NC(=O)C[N+](C)(C)C,0.37% (inactive),-1.43%
Nc1c(S(=O)(=O)O)cc(Nc2ccc(Nc3nc(Cl)nc(Nc4ccc(S(=O)(=O)O)cc4)n3)c(S(=O)(=O)O)c2)c2c1C(=O)c1ccccc1C2=O,75.2% [fluorescence artefact?] (active),58.5%
CSc1nc(N)c2ncn([C@@H]3O[C@H](COP(=O)(O)OP(=O)(O)O)[C@H](O)C3O)c2n1 (stereo not given in full),2.87% (inactive),-1.28%
Cc1scc2c1N(C(=O)CN1CCN(C)CC1)c1ccccc1NC2=O,-3.58% (inactive),-4.27%
CCNC(=O)C1OC(n2cnc3c(NCc4ccccc4)ncnc32)C(O)C1O (stereo not given),-1.65% (inactive),1.9%
COc1cccc(OC)c1OCCNCC1COc2ccccc2O1 (stereo not given),52.7% (inactive),-0.05%

SMILES,inhibition (at 45 µM),"inhibition (inhibition, at 15 µM)"
O=C(O)Cc1ccc(O)c(O)c1,13.3% (inactive),9.47%
Nc1nc(N)c2nc(CNc3ccc(C(=O)NC(CCC(=O)O)C(=O)O)cc3)cnc2n1 (stereo not given),1.53% (inactive),-2.57%
CC(CCc1ccccc1)NCC(O)c1ccc(O)c(C(N)=O)c1 (stereo not given),5.4% (inactive),3.9%
CNC(=O)Oc1ccc2c(c1)[C@]1(C)CCN(C)[C@@H]1N2C,-8.56% (active),56.6%
O=C(/C=C/c1ccc(O)cc1)c1ccc(O)cc1O,10.8% (inactive),-3.98%
OCC1O[C@H](O)C(Cl)C(O)C1O (stereo not given in full),2.62% (inactive),2.64%
OCC1NCC(O)C(O)C1O (stereo not given),-2.36% (inactive),-2.41%
Nc1nc(OCc2ccccc2)c2[nH]cnc2n1,-3.48% (inactive),-5.45%
Brc1ccc([C@H]2CN3CCSC3=N2)cc1,-14.5% (inactive),-5.52%
O=S(=O)(c1cccc2c(Cl)cccc12)N1CCCNCC1,-6.25% (inactive),-1.24%
CC(C)(Sc1ccc(CCN(CCCCC2CCCCC2)C(=O)NC2CCCCC2)cc1)C(=O)O,43.1% (inactive),8.46%
N=c1nc(N2CCCCC2)cc(N)n1O,2.01% (inactive),-3.53%
OC[C@H]1O[C@@H](n2cnc3cncnc32)[C@H](O)[C@@H]1O,-0.26% (inactive),-1.71%
NC(N)=NCCCCN=C(N)N,-1.43% (inactive),22.8%
CCCCCN(CCCCC)C(=O)C(CCC(=O)O)NC(=O)c1ccc(Cl)c(Cl)c1 (stereo not given),0.49% (inactive),8.19%
C=CCN1CCc2c(cc(O)c(O)c2Cl)C(c2ccccc2)C1 (stereo not given),-1.29% (inactive),-1.34%
N=c1ccn2c(n1)OC1[C@@H](O)[C@@H](CO)O[C@H]12 (stereo not given in full),-2.34% (inactive),1.25%
NC(=NCCC[C@H](N)C(=O)O)NO,3.2% (inactive),2.74%
CN1CCc2c(cc(O)c(O)c2Cl)C(c2cccc(Cl)c2)C1 (stereo not given),7.51% (inactive),4.56%
N[C@@H](CCC(=O)N[C@H](CSN=O)C(=O)NCC(=O)O)C(=O)O,1.19% (inactive),3.44%
CCCCC#Cc1nc(N)c2ncn([C@@H]3O[C@H](C(=O)NCC)[C@@H](O)[C@H]3O)c2n1,-0.57% (inactive),5.8%
Cc1nc(N=Nc2ccc(S(=O)(=O)O)cc2S(=O)(=O)O)c(COP(=O)(O)O)c(C=O)c1O,-1.62% (inactive),2.87%

SMILES,inhibition (at 45 µM),"inhibition (inhibition, at 15 µM)"
CC(C)C1C2CCC(C2)C1N (stereo not given),-15.6% (inactive),-0.95%
CC(C)C[C@H](N)CSSC[C@@H](N)CC(C)C,0.5% (inactive),-0.82%
OC(CN1CCN(c2cccc(Cl)c2)CC1)C(c1ccccc1)c1ccccc1 (stereo not given),3.01% (inactive),4.55%
CCN1/C(=C/C(C)=O)Sc2ccc(OC)cc21,0.62% (inactive),-1.25%
O=C(O)CNC(=O)C(CS)Cc1ccccc1 (stereo not given),-3.83% (active),50.5%
S=C(S)OC1CC2CC1C1CCCC21 (stereo not given),-5.42% (inactive),6.45%
OC[C@H]1O[C@@H](n2cnc3c(NC4CCCC4)ncnc32)C(O)[C@H]1O (stereo not given in full),-0.88% (inactive),3.03%
CN(C)CCN(Cc1cccs1)c1ccccn1,0.3% (inactive),3.28%
CC#C[C@]1(O)CC[C@H]2[C@@H]3CCC4=CC(=O)CCC4=C3[C@@H](c3ccc(N(C)C)cc3)C[C@@]21C,4.52% (inactive),1.37%
NC(=NCc1ccc(Cl)c(Cl)c1)NC(=O)c1nc(Cl)c(N)nc1N,2.8% (inactive),-1.44%
O=C(Cc1ccc(Cl)c(Cl)c1)OCCN1CCCC1,-23.1% (inactive),-1.83%
CC(=O)[C@H]1CCC2C3CC=C4C[C@@H](OS(=O)(=O)O)CC[C@]4(C)C3CC[C@@]21C (stereo not given in full),0.32% (inactive),0.94%
CC(=O)N1CCN(c2ccc(OC[C@H]3CO[C@](Cn4ccnc4)(c4ccc(Cl)cc4Cl)O3)cc2)CC1,-0.23% (inactive),1.67%
CC1=C(C(=O)O)N2C(=O)[C@@H](NC(=O)C(N)c3ccccc3)[C@H]2SC1 (stereo not given in full),-5% (inactive),-4.71%
O=[N+]([O-])c1cccc2c(Br)[nH]nc12,-0.31% (inactive),-5.48%
Nc1ncnc2c1nc(Sc1ccc(Cl)cc1)n2C1OC2COP(=O)(O)O[C@@H]2[C@@H]1O (stereo not given in full),2.25% (inactive),-0.54%
CC(=O)SCC[N+](C)(C)C,0.72% (inactive),-4.29%
CC(=O)N[C@@H](CS)C(=O)O,-7.68% (inactive),-8.08%
CCCCN1CCC(COC(=O)c2cc(Cl)c(N)c3c2OCCO3)CC1,-8.8% (inactive),-4.44%
CCN1CCc2nc(N)oc2CC1,-3.72% (inactive),-5.11%
N.N.N.N.N.N.N.N.N.N.N.N.N.N.O.O.[Cl-].[Cl-].[Cl-].[Cl-].[Cl-].[Cl-].[Ru+4].[Ru+5].[Ru+5],100% [fluorescence artefact?] (active),99.8%
N=C(N)SCCc1cccc(CCSC(=N)N)c1,-4.03% (inactive),-3.18%

SMILES,inhibition (at 45 µM),"inhibition (inhibition, at 15 µM)"
N#CC(Cc1ccc(O)c(O)c1)C(=O)N1CCc2ccccc21 (stereo not given),4.21% (inactive),-5.26%
O=c1[nH]c2cc(C(F)(F)F)ccc2n1-c1cc(C(F)(F)F)ccc1O,2.02% (inactive),1.4%
CN[C@H]1CC[C@@H](c2ccc(Cl)c(Cl)c2)c2ccccc21,4.49% (inactive),4.91%
C[N+](C)(C)CCOC(=O)CCC(=O)OCC[N+](C)(C)C,-6.43% (inactive),0.18%
CC(C)COCC(CN(Cc1ccccc1)c1ccccc1)N1CCCC1 (stereo not given),-5.09% (inactive),4.06%
NCCNS(=O)(=O)c1cccc2cnccc12,-4.68% (inactive),-3.64%
CSC(N)=NCCC[C@H](N)C(=O)O,0.58% (inactive),-0.49%
C[n+]1cc2c3c(ccc2c2ccc4cc5c(cc4c21)OCO5)OCO3,7.36% (inactive),3.96%
O=c1[nH]c2cc(Cl)c(Cl)cc2[nH]c1=O,-4.07% (inactive),3.65%
CCOC(=O)c1cnc2c(cnn2CC)c1NN=C(C)C,1.01% (inactive),-4.69%
C[N+](C)(C)CCC(=O)c1cccc2ccccc12,4.57% (inactive),3.36%
Cn1c(=O)c2c(nc(/C=C/c3cccc(Cl)c3)n2C)n(C)c1=O,0.97% (inactive),-2.61%
NCCSSCCN,-10.9% (inactive),-6.09%
O=S(=O)(c1cccc2c(I)cccc12)N1CCCNCC1,21.6% (inactive),3.12%
CN1CCN(c2nc3cc(C(F)(F)F)ccc3n3cccc23)CC1,-8.98% (inactive),-4.03%
CC(CCc1ccc(O)cc1)NCCc1ccc(O)c(O)c1 (stereo not given),-5.5% (inactive),1.1%
Cc1cccc(C)c1OCC(N)C(C)C (stereo not given),-0.93% (inactive),-1.42%
CN(C)CCCCSC(=N)N,-2.28% (inactive),0.11%
C[C@@H](Oc1ccc(Oc2cnc3ccc(Cl)cc3n2)cc1)C(=O)O,-0.82% (inactive),-2.92%
